According to PubChem BioAssay:
Results filed as inconclusive are left out. The source made the active and inactive calls. Cut-off read from the data, not from the text of the source, unless noted: active = inhibition above about 80%; inactive = the rest.

Tests used:
[1] = growth inhibition of DIPG glioma cells, dose response, cell-based, SU-DIPG-XVII, MIPE5.0, CellTiter-Glo, qHTS (AID 1347060; cut-off not given, nearly all actives have AC50 up to about 26 µM;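 note: cells exposed to compound for 48 hours before viability readout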); conditions: SU-DIPG-XVII viability, CellTiter-Glo ATP luminescence
[2] = growth inhibition of DIPG glioma cells, dose response, cell-based, SU-DIPG-XIII, MIPE5.0, CellTiter-Glo, qHTS (AID 1347064; cut-off not given, nearly all actives have AC50 up to about 23 µM); conditions: SU-DIPG-XIII viability, CellTiter-Glo ATP luminescence
[3] = viability loss in pontine glioma line – cell-based, SU-DIPG-XXV, MIPE5.0, CellTiter-Glo, qHTS, dose response (AID 1347065; cut-off not given, nearly all actives have AC50 up to about 26 µM;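 note: cells exposed to compound for 48 hours before ATP readout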); conditions: CellTiter-Glo ATP luminescence
[4] = JHH-DIPG-1 glioma cell viability, MIPE5.0 library, CellTiter-Glo luminescence, qHTS (AID 1347067; cut-off not given, nearly all actives have AC50 up to about 26 µM;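 note: cells exposed to compound for 48 hours before readout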); conditions: JHH-DIPG-1 glioma viability, CellTiter-Glo ATP luminescence
[5] = SU-DIPG-XXV glioma cell viability, MIPE5.0 library, qHTS (AID 1347068; cut-off not given, nearly all actives have IC50 up to about 30 µM)
[6] = LFS_MB_P medulloblastoma growth inhibition, cell-based, chromothripsis tumors, cisplatin or BGB combos (AID 1671449); conditions: LFS_MB_P medulloblastoma cells;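 note: cells exposed for 96 hours; 0% = vehicle DMSO and 100% = killing by high DMSO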
[7] = HDN33 neuroblastoma growth inhibition, cell-based, chromothripsis tumors, cisplatin or BGB combos (AID 1671450); conditions: HDN33 neuroblastoma cells, stronger effect = higher value;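 note: cells exposed to compound for four days; 0% = vehicle DMSO and 100% = cell killing by high DMSO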
[8] = ICB984 medulloblastoma cell growth inhibition, synergistic combos for chromothripsis tumors, cisplatin or BGB combos (AID 1671451; call rule not given here;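 note: cells exposed for 96 hours before readout; 0% = vehicle DMSO and 100% = killing by high DMSO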); conditions: ICB984 medulloblastoma cells, drug combinations, stronger effect = higher value
[9] = LFS_MB_1R medulloblastoma cell growth inhibition, synergistic combos for chromothripsis tumors, cisplatin or BGB combos (AID 1671452); conditions: LFS_MB_1R medulloblastoma cells, stronger effect = higher value;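 note: cells exposed for 96 hours before readout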
[10] = HTB85 osteosarcoma cell growth inhibition, synergistic combos for chromothripsis tumors, BGB or cisplatin IC20 combos (AID 1671453); conditions: HTB85 osteosarcoma cells, drug combinations, stronger effect = higher value;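 note: cells exposed for 96 hours before readout; 0% = vehicle DMSO and 100% = high DMSO killing control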
[11] = CRL2098 osteosarcoma cell growth inhibition, synergistic combos for chromothripsis tumors, BGB or cisplatin IC20 combos (AID 1671454); conditions: CRL2098 osteosarcoma cells, drug combinations, stronger effect = higher value;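 note: cells exposed for 96 h before readout; 0% = vehicle DMSO and 100% = killing by high DMSO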
[12] = HD-MB03 medulloblastoma cell growth inhibition, synergistic combos for chromothripsis tumors, BGB or cisplatin IC20 combos (AID 1671455; in the data active = inhibition above about 83%;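 note: 0% = vehicle DMSO and 100% = high DMSO as cytotoxic control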); conditions: HD-MB03 medulloblastoma cells, stronger effect = higher value
[13] = UWB1.289 ovarian carcinoma cell growth inhibition, synergistic combos for chromothripsis tumors, BGB or cisplatin combos (AID 1671456); conditions: UWB1.289 ovarian carcinoma cells, stronger effect = higher value;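 note: cells exposed to compound for four days; 0% = vehicle DMSO and 100% = killing by high DMSO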
[14] = LFS_MB_2R medulloblastoma cell growth inhibition, synergistic combos for chromothripsis tumors, cisplatin combos (AID 1671457); conditions: LFS_MB_2R medulloblastoma cells, stronger effect = higher value;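 note: cells exposed to compound for four days before readout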
[15] = MDA-MB-436 breast carcinoma cell growth inhibition, synergistic combos for chromothripsis tumors, BGB or cisplatin combos (AID 1671458; call rule not given here;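 note: cells exposed for 96 hours; 0% = vehicle DMSO and 100% = killing by high DMSO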); conditions: MDA-MB-436 breast carcinoma growth inhibition, drug combinations, stronger effect = higher value
[16] = UWB1.289_BRCA1 ovarian cancer growth, cell-based, BGB or cisplatin combinations (AID 1671459); conditions: UWB1.289 BRCA1 ovarian carcinoma, drug combinations, stronger effect = higher value
[17] = human astrocyte viability loss, single and combined drugs, cytotoxicity control for chromothriptic childhood tumor combination screen, cell-based, BGB or cisplatin IC20 combos (AID 1671460); conditions: Human astrocytes, drug combinations, stronger effect = higher value;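 note: cells exposed to compounds for 96 hours before viability readout; 0% = vehicle and 100% = killing control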
[18] = growth inhibition of BT084 medulloblastoma cells, cell-based, ICGC_MB145, cisplatin and BGB IC40 combos (AID 1671461); conditions: drug combinations, stronger effect = higher value;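 note: cells exposed to drugs for 96 hours; 0% = vehicle DMSO and 100% = high DMSO full killing control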
[19] = growth inhibition of RCMB18 medulloblastoma cells, cell-based, cisplatin and BGB IC40 combos (AID 1671462); conditions: stronger effect = higher value;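 note: cells exposed to compound for four days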
[20] = growth inhibition of CRL1545 osteosarcoma cells, cell-based, cisplatin and BGB IC20 combos (AID 1671464); conditions: stronger effect = higher value;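 note: cells exposed to compound for 96 hours before readout; 0% = vehicle DMSO and 100% = high DMSO killing control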
[21] = measured here: combination with BGB IC40, at 0.05 µM
[22] = measured here: with BGB IC20 combination, at 0.5 µM
[23] = measured here: with cisplatin IC20 combination, at 0.5 µM
[24] = measured here: combination with cisplatin, at 0.5 µM
[25] = measured here: combination with cisplatin, at 5 µM

Cn1c(COP(=O)(NCCBr)NCCBr)cnc1[N+](=O)[O-]
AC50 [1]: 20.9 µM (active) | outcome [2]: inactive | outcome [3]: inactive | outcome [4]: inactive | outcome [5]: inactive | inhibition ([6]; at 0.5 µM, stronger effect = higher value): 16.6% (inactive) | inhibition ([6]; measured here: combination with BGB IC20, at 0.005 µM): -38.7% | inhibition ([6]; measured here: combination with BGB IC40, at 0.005 µM): -32.5% | inhibition [6, 21]: -39.8% | inhibition ([6]; measured here: combination with cisplatin, at 0.5 µM, stronger effect = higher value): 62.9% | inhibition ([6]; measured here: combination with cisplatin, at 5 µM, stronger effect = higher value): -58.8% | inhibition ([7]; BGB combo, at 5 µM): 19.8% | inhibition ([7]; at 0.5 µM): -18.8% (inactive) | inhibition ([7]; cisplatin combo, at 5 µM): 19.2% | inhibition [7, 22]: -21.2% | inhibition [7, 23]: -10.2% | inhibition ([7]; single agent, at 5 µM): 80.3% | inhibition ([8]; BGB IC20 combo, at 0.005 µM): -13.2% | inhibition ([8]; BGB IC40 combo, at 0.005 µM): -25.1% | inhibition ([8]; BGB IC40 combo, at 0.05 µM): -34.6% | inhibition ([8]; at 0.5 µM): -26% (inactive) | inhibition ([8]; cisplatin combo, at 0.05 µM): -39.4% | inhibition ([8]; cisplatin combo, at 0.5 µM): -24.4% | inhibition ([8]; cisplatin combo, at 5 µM): -33.7% | inhibition ([8]; measured here: 5 uM single agent, at 5 µM): -29.2% | inhibition ([9]; at 0.5 µM): -28.2% (inactive) | inhibition [9, 21]: -23.6% | inhibition [9, 24]: -60.8% | inhibition [9, 25]: 3.76% | inhibition ([10]; at 0.5 µM): -13.1% (inactive) | inhibition ([10]; measured here: with BGB IC20, at 0.5 µM): -24.6% | inhibition ([10]; measured here: with BGB IC20, at 5 µM): 10.3% | inhibition ([10]; measured here: with cisplatin IC20, at 0.5 µM): -0.449% | inhibition ([10]; measured here: with cisplatin IC20, at 5 µM): 2.49% | inhibition ([10]; single agent, at 5 µM): 1.71% | inhibition ([11]; at 0.5 µM): -67.6% (inactive) | inhibition ([11]; measured here: combination with BGB at IC20, at 0.5 µM): -30.9% | inhibition ([11]; measured here: combination with cisplatin at IC20, at 0.5 µM): -117% | inhibition ([12]; at 0.5 µM): -3.14% (inactive) | inhibition ([12]; measured here: combo with BGB at IC20, at 0.5 µM): -10.4% | inhibition ([12]; measured here: combo with cisplatin at IC20, at 0.5 µM): 4.61% | inhibition ([13]; at 0.5 µM): 3.29% (inactive) | inhibition ([13]; measured here: inhibition with BGB combination, at 0.05 µM): -25.1% | inhibition ([13]; measured here: inhibition with cisplatin combination, at 0.05 µM): -14.8% | inhibition ([14]; at 0.5 µM): -29.8% (inactive) | inhibition [14, 24]: -33.9% | inhibition [14, 25]: -23.3% | inhibition ([15]; at 0.5 µM): -13.5% (inactive) | inhibition ([15]; measured here: BGB combination, at 0.5 µM): -12% | inhibition ([15]; measured here: BGB combination, at 5 µM): 10.1% | inhibition ([15]; measured here: cisplatin combination, at 0.5 µM): -29.2% | inhibition ([15]; measured here: cisplatin combination, at 5 µM): 7.72% | inhibition ([16]; BGB combination, concentration series, at 5 µM): -3.84% | inhibition ([16]; at 0.5 µM): -16% (inactive) | inhibition ([16]; cisplatin combination, concentration series, at 5 µM): -17.2% | inhibition ([17]; at 0.5 µM): -2.6% (inactive) | inhibition ([17]; measured here: combo with BGB IC20, at 0.5 µM): -17% | inhibition ([17]; measured here: combo with cisplatin IC20, at 0.5 µM): 9.13% | inhibition ([18]; at 0.5 µM): -25.1% (inactive) | inhibition ([18]; cisplatin combination, at 0.5 µM): -38.4% | inhibition ([18]; cisplatin combination, at 5 µM): -11.7% | inhibition ([18]; measured here: BGB IC40 combination 0.05 uM, at 0.05 µM): 14.8% | inhibition ([18]; single agent, at 5 µM): -36.3% | inhibition ([19]; at 0.5 µM): -3.65% (inactive) | inhibition ([19]; cisplatin combo, at 5 µM): 1.65% | inhibition ([19]; measured here: BGB IC40 combination, at 0.05 µM): -12.5% | inhibition [19, 24]: 13.3% | inhibition ([19]; single agent, at 5 µM): -38.1% | inhibition ([20]; at 0.5 µM): -36.2% (inactive) | inhibition [20, 22]: -10% | inhibition [20, 23]: -51.7% | inhibition ([20]; single agent, at 0.05 µM): -14% | inhibition ([20]; single agent, at 5 µM): 52.6%
